“And” between values parts separate entries of the source, which are not always exact repeats. Equal entries are not always repeated. About 83,000 compounds went through this panel and 20% of them were active in at least one assay; those are over-represented in the sample as a whole.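 Testing used 96-well plates and a 48-hour single-concentration exposure. Example: -40 means 40% of the starting cells died.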 The source made the active and inactive calls. How the source made its calls: active means growth percent below 10; inactive means the rest.
Legend:
Test in all cases: NCI-60 one-dose screen, 48 h (100 = growth as untreated, 0 = no growth, -100 = all killed)
Details in all cases: 10 µM unless noted
NCI-H23 lung = system: NCI-H23 lung
NCI-H226 lung = system: NCI-H226 lung
NCI-H322M lung = system: NCI-H322M lung
HOP-62 NSCLC = system: HOP-62 NSCLC
NCI-H460 lung = system: NCI-H460 lung
HOP-92 NSCLC = system: HOP-92 NSCLC
NCI-H522 lung = system: NCI-H522 lung
A549/ATCC NSCLC = system: A549/ATCC NSCLC
786-0 renal = system: 786-0 renal
COLO 205 colon = system: COLO 205 colon
DU-145 prostate = system: DU-145 prostate
K-562 leukemia = system: K-562 leukemia
MALME-3M melanoma = system: MALME-3M melanoma
MDA-MB-231 breast = system: MDA-MB-231 breast
RXF 393 renal = system: RXF 393 renal
SF-268 CNS = system: SF-268 CNS
SF-295 CNS = system: SF-295 CNS
SF-539 CNS = system: SF-539 CNS
UACC-257 melanoma = system: UACC-257 melanoma
M14 melanoma = system: M14 melanoma

Measured: growth

Nc1ccc(/C=N/Nc2ccnc3c(N)cccc23)c2cccnc12
active: NCI-H23 lung 3.42% | NCI-H322M lung -4.16% | HOP-62 NSCLC -64.3% | NCI-H460 lung -63.8% | HOP-92 NSCLC -17.9% | NCI-H522 lung -52.2% | A549/ATCC NSCLC -43.8% | 786-0 renal -87% | COLO 205 colon -22.8% | DU-145 prostate -49.1% | K-562 leukemia -55.7% | MDA-MB-231 breast -66.6% | RXF 393 renal -72.5% | SF-268 CNS -61.8% | SF-295 CNS -75.6% | SF-539 CNS -94.9% | M14 melanoma -78.6%
inactive: NCI-H226 lung 89.3% | MALME-3M melanoma 104% | UACC-257 melanoma 88.1%

COc1ccc(/C=C(\C#N)c2cc3ccccc3[nH]2)cc1
inactive: NCI-H23 lung 33.2% | NCI-H226 lung 88% | NCI-H322M lung 49.9% | HOP-62 NSCLC 33.2% | NCI-H460 lung 12.7% | HOP-92 NSCLC 44% | A549/ATCC NSCLC 37.5% | 786-0 renal 42.1% | DU-145 prostate 31.1% | K-562 leukemia 11.4% | MALME-3M melanoma 52% | MDA-MB-231 breast 51.9% | RXF 393 renal 48% | SF-268 CNS 39.1% | SF-295 CNS 35.7% | SF-539 CNS 21.3% | UACC-257 melanoma 52.2%
active: NCI-H522 lung 6.84% | COLO 205 colon 9.11% | M14 melanoma 1.53%

Nc1nc(N)c2c(n1)NC(c1cccc(Nc3ccnc4cc(C(F)(F)F)ccc34)c1)CC(c1ccc(F)cc1)=N2 (stereo not given)
active: K-562 leukemia 9.19%
inactive: NCI-H23 lung 70.4% | NCI-H226 lung 80% | NCI-H322M lung 86.4% | HOP-62 NSCLC 48.7% | NCI-H460 lung 18% | HOP-92 NSCLC 31.6% | NCI-H522 lung 48.2% | A549/ATCC NSCLC 40.1% | 786-0 renal 60.4% | COLO 205 colon 29.1% | DU-145 prostate 63.8% | MALME-3M melanoma 53.2% | MDA-MB-231 breast 44.8% | RXF 393 renal 42.8% | SF-268 CNS 52.2% | SF-295 CNS 49.2% | SF-539 CNS 73.8% | UACC-257 melanoma 74.8% | M14 melanoma 27.7%

C=CCN1C=CC(=O)[C@H](O[Si](C)(C)C(C)(C)C)[C@@H]1/C=C/c1ccccc1
active: NCI-H23 lung -71.6% [100 µM] | NCI-H226 lung -65.3% [100 µM] | NCI-H322M lung -59.2% [100 µM] | HOP-62 NSCLC -88.9% [100 µM] | NCI-H460 lung -49.3% [100 µM] | HOP-92 NSCLC -89.7% [100 µM] | NCI-H522 lung -39.1% [100 µM] | A549/ATCC NSCLC -40.4% [100 µM] | 786-0 renal -88.2% [100 µM] | COLO 205 colon -64% [100 µM] | DU-145 prostate -59.1% [100 µM] | K-562 leukemia 4.18% [100 µM] | MALME-3M melanoma -57.5% [100 µM] | MDA-MB-231 breast -68.3% [100 µM] | RXF 393 renal -45.5% [100 µM] | SF-268 CNS -58.2% [100 µM] | SF-295 CNS -66.7% [100 µM] | SF-539 CNS -82.7% [100 µM] | UACC-257 melanoma -75.9% [100 µM] | M14 melanoma -78.6% [100 µM]

O=C(Nc1cc(C(F)(F)F)cc(C(F)(F)F)c1)c1cc(Cl)ccc1O
active: NCI-H23 lung -25.2% and -11.5% | NCI-H226 lung -27.9% | NCI-H322M lung -3.01% and 1.1% | HOP-62 NSCLC -27.3% and -3.41% | NCI-H460 lung 0.0882% and 2.21% | HOP-92 NSCLC -19.6% and -14.1% | NCI-H522 lung -45.5% and -23% | A549/ATCC NSCLC -7.9% and 5.51% | 786-0 renal -41.1% and -48.8% | COLO 205 colon -83.1% and -64.5% | K-562 leukemia 2.85% and 5.08% | MALME-3M melanoma -38.3% and -37.1% | MDA-MB-231 breast -11.4% and -22.8% | RXF 393 renal -40% and -5.38% | SF-295 CNS -63.1% and -66.9% | SF-539 CNS -31% and -18% | UACC-257 melanoma -52.7% and -18.1% | M14 melanoma -6.08% and -32.7%
14.4% (inactive) and 5.91% (active): DU-145 prostate
11.7% (inactive) and -7.95% (active): SF-268 CNS

C#CCn1cnc2cnc(Nc3cccc(NC(=O)CCl)c3)nc21
active: NCI-H23 lung -8.25% [6.25 µM] | NCI-H226 lung -26% [6.25 µM] | HOP-62 NSCLC 4.26% [6.25 µM] | NCI-H460 lung -13.4% [6.25 µM] | NCI-H522 lung -57.1% [6.25 µM] | A549/ATCC NSCLC -51.3% [6.25 µM] | 786-0 renal 2.39% [6.25 µM] | COLO 205 colon -57.3% [6.25 µM] | K-562 leukemia 4.47% [6.25 µM] | RXF 393 renal -27.5% [6.25 µM] | SF-268 CNS 6.9% [6.25 µM] | SF-539 CNS -0.618% [6.25 µM] | UACC-257 melanoma 1.35% [6.25 µM] | M14 melanoma -49.1% [6.25 µM]
inactive: NCI-H322M lung 10.4% [6.25 µM] | HOP-92 NSCLC 12.6% [6.25 µM] | DU-145 prostate 17.1% [6.25 µM] | MALME-3M melanoma 28.1% [6.25 µM] | MDA-MB-231 breast 14.6% [6.25 µM] | SF-295 CNS 16.1% [6.25 µM]

Nc1n[nH]c2cccc(C#Cc3cccc(NC(=O)c4ccc(N5CCOCC5)c(C(F)(F)F)c4)c3)c12
active: NCI-H226 lung -0.121% | HOP-92 NSCLC -47.1% | NCI-H522 lung 9.42% | 786-0 renal -39.4% | COLO 205 colon -18.2% | K-562 leukemia 0.995% | MDA-MB-231 breast -22.3% | RXF 393 renal -66% | SF-295 CNS -36.9% | SF-539 CNS -56% | M14 melanoma 3.69%
inactive: NCI-H23 lung 13.5% | NCI-H322M lung 10.4% | HOP-62 NSCLC 16.8% | NCI-H460 lung 18.7% | A549/ATCC NSCLC 13% | DU-145 prostate 25.7% | MALME-3M melanoma 11.2% | SF-268 CNS 23.4% | UACC-257 melanoma 17.6%
